SKKanGAS inh – blocks kanamycin growth of S. pyogenes SKKanGAS strain. BacTiter-Glo, 6 h. inhibition, % at 7.5 µM. 300,000 tested, 1.3% active;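 active means mean replicate score, as percent of positive control median, at least 50; inconclusive means mean below 50 but one replicate at or above 50; inactive means mean and every replicate below 50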;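 further: strain carries kanamycin resistance gene driven by streptokinase promoter and grows in 40 µg/ml kanamycin; loss of luminescence reflects streptokinase promoter inhibition or plain growth inhibition; 0% = median of DMSO wells and 100% = positive control at its reference dose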
CSC inhib – blocks cancer stem cells | cancer stem cell-like cells viability, luminescence | 300,000 tested, 1.1% active | AID 2717 | inhibition, % at 7.5 µM; in the data active means inhibition above about 75%; inconclusive means no clear call, values can overlap the other calls; tested in HMLE shEcad cells
Mdm2 MdmX PPI – human Mdm2/MdmX binding inhibition; O15151+Q00987; SaOS-2 split-luciferase Mdm2/MdmX complementation, luminescence; inhibition, % at 8 µM; 330,000 tested, 3% active; AID 485346;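 active means inhibition of at least 50% at 8 µM in the primary screen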
Target sequence (O15151 whole entry, looked up): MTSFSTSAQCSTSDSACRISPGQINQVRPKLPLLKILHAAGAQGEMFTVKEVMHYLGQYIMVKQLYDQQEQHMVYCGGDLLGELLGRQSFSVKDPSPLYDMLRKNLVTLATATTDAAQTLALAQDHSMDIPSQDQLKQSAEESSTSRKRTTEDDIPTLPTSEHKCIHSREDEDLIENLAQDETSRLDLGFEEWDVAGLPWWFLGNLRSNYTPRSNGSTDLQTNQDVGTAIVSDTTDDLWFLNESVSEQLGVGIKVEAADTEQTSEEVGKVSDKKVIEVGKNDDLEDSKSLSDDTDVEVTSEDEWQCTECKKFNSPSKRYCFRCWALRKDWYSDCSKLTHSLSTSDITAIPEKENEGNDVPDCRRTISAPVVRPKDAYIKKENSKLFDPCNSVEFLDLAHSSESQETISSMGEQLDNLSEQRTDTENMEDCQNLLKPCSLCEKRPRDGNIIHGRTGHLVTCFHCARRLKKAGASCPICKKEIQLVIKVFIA
Target sequence (Q00987 whole entry, looked up): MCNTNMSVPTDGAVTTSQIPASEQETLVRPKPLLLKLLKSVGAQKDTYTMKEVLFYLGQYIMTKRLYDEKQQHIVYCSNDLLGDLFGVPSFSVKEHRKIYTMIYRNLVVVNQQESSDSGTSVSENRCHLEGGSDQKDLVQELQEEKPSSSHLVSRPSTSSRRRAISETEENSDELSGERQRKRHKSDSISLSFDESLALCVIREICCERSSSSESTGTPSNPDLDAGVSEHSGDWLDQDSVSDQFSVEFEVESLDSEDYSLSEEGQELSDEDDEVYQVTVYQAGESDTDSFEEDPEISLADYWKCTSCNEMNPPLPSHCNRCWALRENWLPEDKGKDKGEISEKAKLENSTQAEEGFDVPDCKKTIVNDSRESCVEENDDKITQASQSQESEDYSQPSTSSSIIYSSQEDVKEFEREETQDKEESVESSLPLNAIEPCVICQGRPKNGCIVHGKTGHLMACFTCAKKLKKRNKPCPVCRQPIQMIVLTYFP
GRIN3A LBD mod – NR3A (human) ligand-binding domain modulation | NR3A LBD differential scanning fluorimetry, Tm shift; 0% = protein alone, 100% = glycine-bound protein | 340,000 tested, 2.5% active | Tm shift relative to glycine control, % at 25 µM;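 active means melting temperature shift of at least 10% of the positive control shift, at one fixed dose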
MPTP block – blocks calcium-induced mitochondrial swelling | isolated mouse mitochondria, Ca2+ swelling absorbance, 30 min | inhibition, % at 10 µM | 360,000 tested, 1.4% active | AID 602449;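 active means inhibition of 50% or more, scaled per plate between neutral and stimulator controls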;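 further: 0% = DMSO wells given calcium and 100% = 1 mM EGTA wells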
Beta cell apopt – beta cell apoptosis inhibition; protection from apoptosis, % (no concentration beside the values); INS-1E cytokine-induced death, ATP luminescence, 48 h; percent of positive-control rescue, neutral wells zero; AID 435005; 300,000 tested, 0.8% active;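 active means Every replicate reaches about 75%, or at least half do and their mean reaches it too, limit read from the data; inconclusive means At least half of replicates reach the limit but their mean does not; inactive means Under half of replicates reach the limit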;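 further: 0% = cytokine-treated negative control wells and 100% = positive control rescue; higher means more ATP so stronger rescue from cytokine killing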
Mdm2 MdmX conf – human Mdm2/MdmX binding inhibition, confirmed; shares compounds with Mdm2 MdmX PPI; luminescent assay; inhibition, % at 8 µM; 10,000 tested, 55% active; in the data active means inhibition above about 40%
Full FLuc ctr – full-length luciferase inhibition in Mdm2/MdmX counter-screen; shares compounds with Mdm2 MdmX PPI; SaOS-2 full-length luciferase counterscreen, luminescence; inhibition, % at 8 µM; 6,200 tested, 77% active; AID 504607;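 active means mean inhibition at 8 µM reaching about 37%, which flags the compound as non-specific, limit read from the data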;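 further: p53-null SaOS-2 cells with luciferase driven by a doxycycline-inducible promoter; compound on cells about two nights before reading with doxycycline added after day one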
* marks the source's active call; other numbers are inactive results; u = inconclusive; x = no result shown. Most compounds without a hit are left out; they make up all but 6.9% or so of the library.

SMILES | SKKanGAS inh | CSC inhib | Mdm2 MdmX PPI | GRIN3A LBD mod | MPTP block | Beta cell apopt | Mdm2 MdmX conf | others
COc1ccccc1N1CCN(c2nccc(C)n2)CC1 | 14 | -8 | 21 | 3 | 0 | 0 | x
COc1ccc(-n2c(=S)[nH]c3cc(C(=O)NCc4ccco4)ccc3c2=O)cc1OC | 1 | x | -17 | -2 | 0 | -10 | x
Cc1ccc(S(=O)(=O)Nc2ncc(C(F)(F)F)cc2Cl)cc1 | 4 | 10 | 0 | -2 | 6 | 1 | x
CC(C)c1ccc(/C=N/Nc2cc(N3CCOCC3)nc(N3CCOCC3)n2)cc1 | x | 28 | 13 | -8 | 4 | -2 | x
O=C(CCCN1C(=O)/C(=C\c2cccs2)SC1=S)Nc1cccnc1 | -5 | -4 | 78* | 13* | 2 | -7 | 80* | Full FLuc ctr=25
O=C(c1ccco1)N1CCN(C(=O)C2CCCc3c2[nH]c2ccc(Cl)cc32)CC1 (centres undefined) | 13 | 24 | 86* | -8 | 4 | 7 | 67* | Full FLuc ctr=28
Cc1cc(Cl)c(S(=O)(=O)N2CCCCCC2)cc1OCC(=O)NC1CCCCC1 | 1 | 14 | 32 | -5 | 37 | 62 | x
O=C(Cn1nc(-c2ccc(Cl)cc2)c2ccccc2c1=O)NN1CCOCC1 | 4 | -16 | -1 | -1 | -1 | -2 | x
O=C(/C=C/c1ccc(O)c([N+](=O)[O-])c1)c1ccc2ccccc2c1 | 9 | -6 | 14 | -1 | 21 | -10 | x
C=C(C)COc1ccc2c(C)c(CC(=O)N3C[C@H]4C[C@@H](C3)c3cccc(=O)n3C4)c(=O)oc2c1C | -1 | -11 | 16 | 1 | 0 | 11 | x
COc1ccccc1N1CCCSC1=Nc1ccccc1 | x | x | x | x | -1 | x | x
CCOC(=O)c1c(NC(=O)CN2CCN(C(=O)c3ccco3)CC2)sc2c1CCCC2 | 35 | 20 | 56* | 0 | -1 | 1 | 15
COc1nc(N)c(C#N)c(-c2ccc(N(C)CCC#N)cc2)c1C#N | 10 | 23 | 73* | -1 | 6 | 10 | 47* | Full FLuc ctr=82*
Cc1nc(NC(=O)/C=C/c2ccccc2)sc1C(=O)Nc1ccc(Cl)cc1 | 4 | -11 | 50* | 38* | -3 | 3 | 40 | Full FLuc ctr=53*
N#C/C(=N/Nc1ccc(S(=O)(=O)N2CCOCC2)cc1)C(N)=O | 7 | 0 | 6 | 2 | -1 | -5 | x
CC(=O)Oc1cc2c(C(=O)NCCCN3CCOCC3)c(C)oc2c2ccccc12 | 9 | -16 | 51* | 1 | 3 | x | 12
COc1ccc(-c2c([C@H]3[C@H]4C=CC[C@@H](C)[C@@H]4C(=O)N3Cc3ccccc3)ccc3ccccc23)cc1OC | 22 | 45 | 71* | -1 | 2 | 33 | 20
C/C(=N\NC(=O)c1cccc(F)c1)c1ccc(Br)s1 | -17 | 50 | 72* | 0 | 0 | 9 | 49* | Full FLuc ctr=44*
Fc1ccccc1/C=N/Nc1nc(-c2ccccn2)nc2ccccc12 | 12 | 37 | 82* | x | x | 105* | 78* | Full FLuc ctr=57*
O=C(N/N=C/c1ccccn1)c1cc(-c2ccc(Cl)cc2)nc2ccccc12 | 62* | 32 | 76* | -10 | 3 | 43 | 35
O=C(CCNC(=O)C1CCN(S(=O)(=O)c2ccc(F)cc2)CC1)NCc1cccnc1 | -2 | -23 | 28 | -1 | -3 | -3 | x
COCCNCCCCOc1ccccc1-c1ccccc1 | 0 | 2 | 30 | -6 | 1 | 3 | x
COc1ccc(Cl)cc1Nc1nc2ccc(C)cc2n2cnnc12 | -1 | -4 | 55* | -2 | 1 | 18 | 31
Cc1ccc(NC(=O)c2cc(C(C)(C)C)nn2Cc2ccccc2)cc1 | 25 | x | 74* | -5 | 44 | x | 55* | Full FLuc ctr=59*
CCOc1ccc(NC(=O)c2ccccc2NC(=O)CN(C)CC(=O)Nc2ccc(C)cc2)cc1 | 27 | -2 | -1 | -6 | 9 | x | x
SMILES | SKKanGAS inh | CSC inhib | Mdm2 MdmX PPI | GRIN3A LBD mod | MPTP block | Beta cell apopt | Mdm2 MdmX conf | others
Cn1nnnc1Sc1ncnc2scc(-c3ccc(C#N)cc3)c12 | x | 44 | 87* | 0 | 0 | -40 | 79* | Full FLuc ctr=60*
COc1cccc(N2CC(NC(=O)C(=O)c3c[nH]c4ccccc34)CC2=O)c1 (centres undefined) | 29 | x | 16 | 0 | 0 | -1 | x
O=C(Nc1nc2ccccc2[nH]1)c1ccc(OC(F)F)cc1 | x | 8 | -35 | 5 | -2 | 22 | x
O=C(CCCN1C(=O)/C(=C\c2cccc(Br)c2)SC1=S)Nc1cccnc1 | 8 | 47 | 100* | -6 | 8 | -6 | 86* | Full FLuc ctr=24
COc1cc(OC)c2c(-c3ccccc3)cc(=O)oc2c1C(CCN1CCCC1)c1ccc2c(c1)OCO2 (centres undefined) | 10 | 15 | 81* | 2 | -1 | 3 | 14
C=C1C(=O)[C@]23C[C@H]1CCC2[C@]1(C)C(=O)CC[C@@](C)(C(=O)O)C1C[C@@H]3O (some centres undefined) | x | x | x | x | 1 | x | x
O=C1C2C3C=CC(CC3)C2C(=O)N1c1ccccc1F (centres undefined) | 0 | -17 | -8 | -1 | 0 | -5 | x
CC(C)COc1cccc(-c2cc(C(=O)Nc3ccon3)c3ccccc3n2)c1 | 37 | x | 36 | -7 | 3 | 8 | x
CN(C(=O)c1cccc(NC(=O)Cc2cccc(NC(=O)C3CCN(C(=O)C4CCCC4)CC3)c2)c1)C1CC1 | x | x | x | -3 | 0 | x | x
CCOc1ccc(N2CC(C(=O)NCCc3ccc(F)cc3)CC2=O)cc1 (centres undefined) | -2 | x | -2 | -1 | -3 | 0 | x
CCc1nnc(NC(=O)c2nc(S(=O)(=O)Cc3ccc(C)cc3)ncc2Cl)s1 | 6 | x | 95* | -1 | -2 | x | 80* | Full FLuc ctr=52*
Cc1ccc(CS(=O)(=O)c2ncc(Cl)c(C(=O)Nc3nnc(C(C)C)s3)n2)cc1 | -2 | 111* | 96* | 2 | -1 | -7 | 38 | Full FLuc ctr=0
COc1ccc(-c2oc3ncn(CCN4CCOCC4)c(=N)c3c2-c2ccc(OC)cc2)cc1 | 2 | 43 | 57* | -2 | -3 | 48 | 38 | Full FLuc ctr=49*
CCn1c(=O)c([N+](=O)[O-])c(NCCN(C)C)c2ccccc21 | 13 | 1 | 12 | 1 | -1 | -8 | x
c1ccc(CCc2nn3c(-c4ccncc4)nnc3s2)cc1 | -1 | x | 69* | 2 | 0 | x | 59* | Full FLuc ctr=34
CC(C)(C)c1ccc(C(=O)NCCC(=O)NC2=NCCS2)cc1 | x | x | -8 | 1 | -1 | -8 | x
COc1ccc2[nH]c3c(N4CCN(Cc5ccc6c(c5)OCO6)CC4)ncnc3c2c1 | 14 | 4 | 57* | -6 | 14 | 40 | 19
COC(=O)c1cc(NC(=O)Cc2cccs2)cc(C(=O)OC)c1 | 2 | -14 | 3 | 0 | 1 | -10 | x
COc1ccccc1NCc1ccc([N+](=O)[O-])s1 | 8 | 7 | -38 | -2 | 0 | 6 | x
